# VCAM1 TNFa inh = reduces TNF alpha induced VCAM1 expression in HUVEC; HUVEC TNFa-induced VCAM-1 immunofluorescence, high-content imaging; inhibition, % at 2 µM; 95,000 tested, 0.48% active; AID 802;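 active = inhibition above the batch mean plus 3 SD, with images confirmed as a hit by eye, cut at about 37% in these data; inconclusive = inhibition above that limit but hit not confirmed in images; inactive = inhibition not above that limit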;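 note: 0% = TNF-stimulated DMSO wells and 100% = unstimulated control wells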
# IL1B NFkB pot = enhances IL-1B driven NFkB nuclear translocation. activation, % at 2 µM. 94,000 tested, 0.3% active. HUVEC IL-1B NFkB p65 nuclear translocation imaging;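 active = activation above 40%, about the mean plus 3 SD, also judged a hit on visual image review; inconclusive = activation above 40% but not a hit on visual review; inactive = activation not above 40% and no visual hit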;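 note: percent activation is computed from the nuclear over cytoplasmic p65 intensity ratio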
# HUVEC tox IL1B = HUVEC cytotoxicity counter-screen, IL-1B stimulated; HUVEC cell count loss, Hoechst imaging; cell count reduction, % at 2 µM; 94,000 tested, 0.41% active;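 active = cell count reduction more than 3 SD above the screen-wide mean, cut at about 70% in these data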;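 note: normalized per plate to untreated control cells as the no-loss baseline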
# IL1B NFkB inh = blocks IL-1B driven NFkB nuclear translocation in HUVEC cells; AID 796; 94,000 tested, 0.43% active; HUVEC IL-1B NFkB p65 nuclear translocation imaging; inhibition, % at 2 µM;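 active = inhibition above about 30% together with a positive call from visual inspection of the well image, limit read from the data; inconclusive = inhibition above a set limit but visual check negative; inactive = inhibition not above a set limit, visual check negative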;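 note: nuclear over cytoplasmic p65 intensity ratio measured by imaging; 0% = IL-1B stimulated DMSO wells and 100% = unstimulated DMSO wells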
# HUVEC tox TNFa = toxic to HUVEC cells under TNF alpha stimulation. AID 848. 93,000 tested, 0.17% active. HUVEC TNFalpha-stimulated, Hoechst cell count, imaging. cell count reduction, % at 2 µM;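 active = cell count reduction exceeding the screen mean by over 5 SD, scaled to untreated wells per plate, cut at about 78% in these data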;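 note: cells counted after 24 h of TNF alpha exposure following the 1 h pretreatment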
# * = called active by the depositor; u = inconclusive; x = not tested or not shown. The list is not random: actives were taken first. Their share in the collection is about 1.5%.
SMILES,VCAM1 TNFa inh,IL1B NFkB pot,HUVEC tox IL1B,IL1B NFkB inh,HUVEC tox TNFa
O=C(COc1ccccc1)Nc1ccccc1N1CCN(c2ccc(F)cc2)CC1,-3,4,27,-4,-28
O=C(Nc1ccc(Cn2cccn2)cc1)c1ccc(COc2cccc(Br)c2)cc1,10,57*,1,-57,7
COc1cccc(C2(CSc3nnc(-c4cc(OC)c(OC)c(OC)c4)o3)OCCO2)c1,13,x,x,x,-12
COC(=O)CCS(=O)(=O)c1nc(-c2ccccc2)cc(C(F)(F)F)n1,33,-37,-4,37*,-1
COc1ccc(CCNc2nnc(Sc3nnnn3-c3ccccc3)s2)cc1OC,87*,10,-15,-10,36
O=[N+]([O-])c1nn(-c2ccc3c(c2)OCCO3)n(O)c1=NCc1ccccc1Cl,17,92*,-29,-92,6
Cc1ccc(Nc2cc(C)nn2-c2nc(C)cc(=O)[nH]2)cc1,69,-78,14,78*,62
COc1ccc(/C=C/C(=O)c2cc(F)ccc2OC(=O)c2ccccc2)cc1OC,97*,-24,53,24,76
O=C(CN1CCN(c2nc(-c3ccc(F)cc3)cs2)CC1)Nc1ccc2c(c1)OCO2,88*,8,-2,-8,13
O=C(NCC1COCCO1)C1CCN(S(=O)(=O)c2ccccc2)CC1 (stereo unspecified),2,-96,94*,96*,5
Cc1noc(C)c1S(=O)(=O)NCCCN1CCN(Cc2ccccc2)CC1,-5,5,9,-5,0
COn1c2c(c3c4no[n+]([O-])c4ccc31)CCCC2,5,12,8,-12,5
CCOC(=O)c1nnn(-c2nonc2N)c1-c1ccc(C)cc1,2,10,-20,-10,-14
Nc1cc(C2CCCC2)nn1-c1ccccc1,-8,-8,-8,8,8
COCCN(CC(=O)NCc1ccc(OC)cc1)C(=O)CCC(=O)Nc1nccs1,-4,-3,1,2,-13
Fc1ccccc1CSc1nnc(-c2ccccc2)o1,19,14,92*,-14,-4
CCC(C)NS(=O)(=O)c1ccc(OCC(=O)NCc2ccco2)cc1 (stereo unspecified),1,0,14,0,-1
O=C(CCC1CCCCC1)Nc1ccccc1O,-13,0,-14,0,-18
Cc1c(NS(=O)(=O)c2cccc(C(=O)NCc3ccccc3)c2)c(=O)n(-c2ccccc2)n1C,-7,6,7,-6,2
CCc1ccccc1NC(=S)N1CCC(C(=O)c2ccc(F)cc2)CC1,11,16,-14,-16,-1
O=C(O)c1cn[nH]c1-n1cnnn1,29,15,-20,-15,-4
CCN1CCCC1Cn1cnc2c([nH]c3ccc(Cl)cc32)c1=O (stereo unspecified),-6,4,-3,-4,-41
O=C(Cn1nnc2ccccc21)N/N=C\C=C\c1ccccc1,-14,6,88*,-6,-10
COc1ccc(CCNc2nc3ccccc3n3nnnc23)cc1OC,11,2,-26,-2,-9
O=C(OCCN1C(=O)c2ccccc2C1=O)c1cc2ccccc2o1,16,45*,-15,-45,-22
SMILES,VCAM1 TNFa inh,IL1B NFkB pot,HUVEC tox IL1B,IL1B NFkB inh,HUVEC tox TNFa
O=C(NCCCO)c1ccc2[nH]c3c(c2c1)CCCC3,26,83*,-14,-83,-12
CN1C(=O)C2(NCCc3c2[nH]c2ccccc32)c2ccccc21 (stereo unspecified),53*,-5,0,5,x
CCn1c(SCc2ccc(C)cc2)nnc1-c1cnccn1,-6,63*,-1,-63,12
COCCNC(=O)c1c[nH]c2cc(OC)c(OC)cc2c1=O,-1,14,-8,-14,-22
COc1ccccc1-n1cnc2cc(NCc3cccs3)ccc21,82*,-17,11,17,52
O=C1C(c2ccc(F)cc2)N(C2CCCCC2)C(=O)CN1C1CCCC1 (stereo unspecified),-7,128*,-9,-128,-5
Cc1ccc(C(C(=O)NC2CCCC2)N(Cc2ccco2)C(=O)CCC(=O)Nc2cc(C)on2)cc1 (stereo unspecified),13,-3,-38,4,5
CCCCn1nnnc1NCc1ccc(OC)c(OC)c1,15,10,-56,-10,2
c1coc(CNc2nc3nonc3nc2NCc2ccco2)c1,5,-52,-48,52*,-16
CC(=O)N1C(C(=O)O)CSC1c1cccc(C)c1 (stereo unspecified),4,-36,3,36*,-9
CCCc1nnc(SCC(=O)O)n1/N=C/c1ccc2c(c1)OCO2,48*,-8,20,8,49

# From PubChem BioAssay
